# In PubChem BioAssay:
# A number with no mark means an inactive call. Activity calls are given as the source filed them.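 Rule for the calls, unless noted: active = mean inhibition over 43.08%, the solvent-only control mean plus 3 SD; inactive = the rest.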
# Tests used:
# [1] = biological target: Nuclear receptor coactivator 3 (Homo sapiens) (UniProt Q9Y6Q9); assay: SRC3 coactivator transcriptional activity inhibitors, confirmation, cell-based, luminescence, quadruplicate (AID 588792); conditions: HEK293 GAL4-SRC3 luciferase reporter, at 3.6 µM, hits give high values;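 note: 0% = DMSO treated cells and 100% = gossypol at 36 µM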
# Chain of Nuclear receptor coactivator 3 (Homo sapiens) (Q9Y6Q9 whole entry, looked up, the tested form may be a part): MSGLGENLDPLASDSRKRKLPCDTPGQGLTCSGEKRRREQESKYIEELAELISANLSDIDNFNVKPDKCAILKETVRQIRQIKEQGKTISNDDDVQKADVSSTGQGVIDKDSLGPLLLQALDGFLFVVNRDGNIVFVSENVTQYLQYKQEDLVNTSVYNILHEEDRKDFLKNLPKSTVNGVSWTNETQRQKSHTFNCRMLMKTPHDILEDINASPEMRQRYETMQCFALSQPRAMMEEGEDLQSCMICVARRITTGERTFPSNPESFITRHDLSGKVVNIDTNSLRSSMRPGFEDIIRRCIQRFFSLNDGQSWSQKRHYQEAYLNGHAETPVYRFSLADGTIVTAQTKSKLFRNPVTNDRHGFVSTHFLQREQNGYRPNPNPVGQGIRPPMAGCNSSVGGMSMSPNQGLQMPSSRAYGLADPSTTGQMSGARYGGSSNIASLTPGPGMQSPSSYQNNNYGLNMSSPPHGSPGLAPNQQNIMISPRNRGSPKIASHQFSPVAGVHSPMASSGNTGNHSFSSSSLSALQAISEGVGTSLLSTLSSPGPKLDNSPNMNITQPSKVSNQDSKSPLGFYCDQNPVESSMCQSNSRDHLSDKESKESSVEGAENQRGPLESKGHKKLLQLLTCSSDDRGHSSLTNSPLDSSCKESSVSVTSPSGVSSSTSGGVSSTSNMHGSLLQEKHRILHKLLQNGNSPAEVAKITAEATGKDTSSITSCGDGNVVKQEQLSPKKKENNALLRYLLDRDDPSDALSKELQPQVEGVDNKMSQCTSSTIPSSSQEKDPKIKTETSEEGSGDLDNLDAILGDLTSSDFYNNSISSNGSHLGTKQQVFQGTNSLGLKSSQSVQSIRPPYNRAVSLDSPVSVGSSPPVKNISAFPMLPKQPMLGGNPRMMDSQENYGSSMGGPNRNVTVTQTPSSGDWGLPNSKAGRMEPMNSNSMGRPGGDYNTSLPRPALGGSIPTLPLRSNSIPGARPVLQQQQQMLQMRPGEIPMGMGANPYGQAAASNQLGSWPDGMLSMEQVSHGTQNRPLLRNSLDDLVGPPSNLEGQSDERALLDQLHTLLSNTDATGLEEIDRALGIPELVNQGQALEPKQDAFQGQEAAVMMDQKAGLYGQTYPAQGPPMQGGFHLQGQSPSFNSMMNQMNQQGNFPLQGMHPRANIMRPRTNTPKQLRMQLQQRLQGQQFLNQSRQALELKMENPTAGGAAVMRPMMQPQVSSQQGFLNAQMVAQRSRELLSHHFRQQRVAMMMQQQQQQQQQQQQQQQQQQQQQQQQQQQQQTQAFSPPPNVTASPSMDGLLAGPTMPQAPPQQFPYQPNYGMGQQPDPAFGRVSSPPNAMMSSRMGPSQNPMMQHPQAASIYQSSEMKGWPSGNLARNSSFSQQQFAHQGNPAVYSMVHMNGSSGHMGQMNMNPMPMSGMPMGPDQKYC
# [2] = tested on: transactivating tegument protein VP16 (Human herpesvirus 1), Gal4-VP16 luciferase reporter; assay: VP16 transactivation inhibitors, counter-screen for SRC3 inhibitor project, cell-based, luminescence, high throughput (AID 588794; in the data active = inhibition above about 30%); conditions: mammalian cells, VP16-driven luciferase reporter luminescence; at 3.6 µM; hits give high values
# [3] = biological target: Nuclear receptor coactivator 1 (Homo sapiens) (UniProt Q15788); assay: SRC1 coactivator transcriptional activity inhibitors, confirmation, cell-based, luminescence, quadruplicate (AID 588820;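 active = mean inhibition above 46.68%, the untreated control wells mean plus 3 SD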;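 note: 0% = DMSO wells and 100% = gossypol 36 µM treated wells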); conditions: HEK293 GAL4-SRC1 luciferase reporter, at 3.6 µM, hits give high values
# Chain of Nuclear receptor coactivator 1 (Homo sapiens) (Q15788 whole entry, looked up, the tested form may be a part): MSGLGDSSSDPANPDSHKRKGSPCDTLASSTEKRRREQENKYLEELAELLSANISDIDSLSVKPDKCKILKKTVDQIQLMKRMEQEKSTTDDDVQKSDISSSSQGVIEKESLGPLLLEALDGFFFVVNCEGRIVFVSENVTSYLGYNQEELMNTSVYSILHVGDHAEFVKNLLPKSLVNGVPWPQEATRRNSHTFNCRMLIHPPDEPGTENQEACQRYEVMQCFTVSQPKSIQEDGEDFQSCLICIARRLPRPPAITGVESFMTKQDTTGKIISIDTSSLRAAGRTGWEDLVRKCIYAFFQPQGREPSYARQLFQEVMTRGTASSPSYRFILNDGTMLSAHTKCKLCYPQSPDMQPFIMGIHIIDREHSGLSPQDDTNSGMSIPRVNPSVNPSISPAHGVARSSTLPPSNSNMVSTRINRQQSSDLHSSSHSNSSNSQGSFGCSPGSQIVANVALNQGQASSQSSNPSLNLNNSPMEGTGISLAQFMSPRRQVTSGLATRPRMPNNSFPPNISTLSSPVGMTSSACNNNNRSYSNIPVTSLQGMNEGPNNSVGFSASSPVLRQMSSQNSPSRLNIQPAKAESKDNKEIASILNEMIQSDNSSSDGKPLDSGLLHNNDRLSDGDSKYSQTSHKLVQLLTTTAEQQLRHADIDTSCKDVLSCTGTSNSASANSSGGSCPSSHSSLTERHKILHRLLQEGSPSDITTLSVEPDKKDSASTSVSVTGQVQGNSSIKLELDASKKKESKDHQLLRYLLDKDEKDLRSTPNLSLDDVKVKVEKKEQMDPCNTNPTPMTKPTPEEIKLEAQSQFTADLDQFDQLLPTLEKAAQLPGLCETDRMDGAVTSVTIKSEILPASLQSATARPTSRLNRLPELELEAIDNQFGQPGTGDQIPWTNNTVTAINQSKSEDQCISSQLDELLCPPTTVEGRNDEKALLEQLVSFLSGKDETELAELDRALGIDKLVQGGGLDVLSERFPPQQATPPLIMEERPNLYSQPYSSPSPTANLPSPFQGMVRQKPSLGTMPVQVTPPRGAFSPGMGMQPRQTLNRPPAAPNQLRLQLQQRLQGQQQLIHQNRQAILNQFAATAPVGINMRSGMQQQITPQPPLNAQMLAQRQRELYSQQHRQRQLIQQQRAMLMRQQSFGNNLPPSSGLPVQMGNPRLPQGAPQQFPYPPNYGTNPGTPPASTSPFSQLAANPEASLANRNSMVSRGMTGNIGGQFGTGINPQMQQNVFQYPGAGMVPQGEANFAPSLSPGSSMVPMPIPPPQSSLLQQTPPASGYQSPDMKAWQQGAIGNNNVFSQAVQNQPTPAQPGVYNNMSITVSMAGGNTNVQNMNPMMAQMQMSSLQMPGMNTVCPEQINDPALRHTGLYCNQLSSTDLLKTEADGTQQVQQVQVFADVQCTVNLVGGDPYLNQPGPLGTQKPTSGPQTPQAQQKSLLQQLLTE
# [4] = VP16 transactivation inhibitors, counter-screen for SRC1 inhibitor project, cell-based, luminescence, high throughput (AID 588824; in the data active = inhibition above about 25%); conditions: cell-based VP16 transactivation luciferase luminescence; at 3.6 µM; hits give high values
SMILES,inhibition [1],inhibition [2],inhibition [3],inhibition [4]
CC(=O)NC(c1cc(Cl)c2cccnc2c1O)C(C)C (stereo unspecified),31.1%,23.5%,38.5%,20%
CN(C)CCCN1C(=O)c2cccc3c([N+](=O)[O-])ccc(c23)C1=O,17.8%,5.35%,-9.62%,0.85%
COc1ccc(-n2cc(-c3ccccc3)[n+]3c2CCCCC3)cc1,24.8%,22%,16.8%,27.7% (active)
O=c1cccc2c1c1cc[nH]c3ccc(=O)n2c31,43%,32.9% (active),54.3% (active),40% (active)
